Screening results (PubChem)
Most compounds without a hit are left out; they make up all but 2.4% or so of the library.
D2 PAM-1 – positive allosteric modulators of human D2 dopamine receptor. actives 0.34% (n = 340,000). potentiation, % at 10 µM. AID 485347. P14416. HEK293 T-REx D2, calcium flux, EC20 dopamine potentiation;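 active = potentiation over 3 SD above the plate norm, cut at about 30% in these data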; also: 0% is about no effect
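Tetracycline-induced HEK293 T-REx cells force-coupled to calcium signalling expressed D2; compounds were pin-added after a 10 s baseline, read kinetically 180 s, then an EC20 dopamine challenge followed with a further 180 s calcium read.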
D2 ag-1 – human D2 receptor agonism in beta-arrestin assay; DiscoveRx PathHunter D2 beta-arrestin, luminescence, 90 min; 100% = 57 uM dopamine signal; AID 624465; activation, % (no concentration beside the values); actives 0.084% (n = 360,000); in the data active = activation above about 40%; inconclusive = between about 15% and that limit
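DiscoveRx PathHunter D2 beta-arrestin cells (2,100/well) attached overnight, then compound-stimulated 90 min at 37 C in HBSS/10 mM HEPES/0.1% Tween-20 buffer; beta-galactosidase complementation read by luminescence after 1 h at ambient temperature. Dopamine 57 uM final (EC100) as control.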
D2 antagonist – antagonists of human D2 dopamine receptor. P14416. HEK293 TREx D2 cells, calcium flux, dopamine EC80. inhibition, % at 10 µM. actives 2% (n = 340,000); in the data active = inhibition above about 30%; inactive = below that, where a call was filed; also: 0% is about no effect
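Calcium mobilization kinetics were recorded at 1 s intervals in tetracycline-induced HEK293 T-REx D2 cells, first for 180 s after compound addition and then 180 s after EC80 dopamine.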
D2 ag-2 – agonists of human D2 dopamine receptor; actives 0.53% (n = 340,000); activation, % at 2 µM; HEK293 T-REx D2 cells, calcium flux agonist mode;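 active = activation over 3 SD above normal in the single-dose calcium agonist read, cut at about 30% in these data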; also: 0% is about no effect
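Agonism is scored from calcium flux in a force-coupled, inducible HEK293 cell line expressing D2, read kinetically for 180 s after compound addition against dopamine controls.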
D2 PAM-2 – potentiates the human D2 dopamine receptor allosterically | P14416 | potentiation, % (concentration not given with the values) | actives 0.23% (n = 360,000) | DiscoveRx D2 beta-arrestin cells, luminescence, 90 min; 100% = 57 uM dopamine signal; in the data active = potentiation above about 50%; inconclusive = mostly about 30% to 49%
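D2 cells co-treated with compound plus 50 nM dopamine (EC20) for 90 min at 37 deg C to detect potentiation. Beta-arrestin recruitment was read as enzyme-fragment luminescence after 1 h at ambient temperature. Full response was set by 57 uM dopamine.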
D3 arrestin ag – activates human D3 dopamine receptor beta-arrestin recruitment. shares compounds with D2 ag-2. DiscoveRx D3 beta-arrestin cells, luminescence, 90 min. Potency, µM (top dose mostly 76.9 µM), without a hit: at the top dose activation, most hits filed as activators. actives 4% (n = 2,300). AID 720506;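 also: potency is read from the fitted curve at half-maximal effect; 100% = dopamine control response; nearly all actives have a fitted effect of over 70% in size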
Target sequence (P35462 whole entry, looked up): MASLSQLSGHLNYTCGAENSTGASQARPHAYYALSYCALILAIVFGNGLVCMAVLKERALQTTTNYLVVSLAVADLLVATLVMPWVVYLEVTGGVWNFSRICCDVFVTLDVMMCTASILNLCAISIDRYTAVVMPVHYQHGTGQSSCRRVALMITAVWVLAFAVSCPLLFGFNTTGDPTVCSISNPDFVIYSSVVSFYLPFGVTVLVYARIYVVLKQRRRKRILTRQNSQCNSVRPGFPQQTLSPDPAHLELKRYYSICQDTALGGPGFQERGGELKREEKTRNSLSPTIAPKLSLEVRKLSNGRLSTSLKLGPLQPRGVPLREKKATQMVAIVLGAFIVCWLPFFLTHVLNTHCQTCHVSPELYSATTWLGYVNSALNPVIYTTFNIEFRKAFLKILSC
D2 ag-3 – counter-screen for D3 agonists: human D2 dopamine receptor agonism; shares compounds with D2 ag-2; DiscoveRx PathHunter D2 beta-arrestin, luminescence, 90 min; response scale: percent relative to full dopamine signal; Potency, µM (series often up to 76.9 µM), for inactives: at the top dose activation, most hits filed as activators; actives 5.9% (n = 2,300); AID 720507; also: potency is read from the fitted curve at half-maximal effect; % of control where 0% means no effect; nearly all actives have a fitted effect of over 70% in size
The depositor's hits bear a star. Unless noted, calls follow the shape of the dose curve; as a rule, active = well fitted activation curve with a large enough effect; inconclusive = small, poorly fitted or top-dose-only effect; inactive = flat fitted curve, though single readings scatter.

`c1ccc2c(c1)CCN(Cc1nnnn1Cc1ccc3c(c1)OCO3)C2` gave D2 PAM-1 -24, D2 ag-1 inconclusive, D2 antagonist 24, D2 ag-2 68*, D2 PAM-2 16, D3 arrestin ag 2% and D2 ag-3 inconclusive.
c1ccc(CN2CCN(c3ncnc4nc[nH]c34)CC2)cc1 was read as D2 PAM-1 -22, D2 ag-1 10, D2 antagonist 68*, D2 ag-2 81*, D2 PAM-2 8, D3 arrestin ag 3% and D2 ag-3 inconclusive.
For Cc1ccc(/C=N/c2sc3c(c2C#N)CCCCC3)o1 the results were D2 ag-1 14, D2 PAM-2 -3, D3 arrestin ag inconclusive and D2 ag-3 29%.
For CCOc1ccc(NC(=O)CN(C)C(=O)c2ccc(OCC(=O)N3CCOCC3)c(OC)c2)cc1OCC the results were D2 ag-1 -4 and D2 PAM-2 3.
O=C(CCCc1c[nH]c2ccccc12)NCc1ccccc1C(F)(F)F was read as D2 PAM-1 -5, D2 ag-1 -3, D2 antagonist 11, D2 ag-2 -4 and D2 PAM-2 -14.
`CCOc1ccc(C(=O)C(CCC(CN(C)C)C(=O)c2ccc(OCC)cc2)CN(C)C)cc1` (configuration not stated) gave D2 PAM-1 16, D2 ag-1 -1, D2 antagonist 37*, D2 ag-2 3, D2 PAM-2 -11, D3 arrestin ag -17% and D2 ag-3 -3%.
Screening c1ccc(N2CCN(Cc3cn4cccnc4n3)CC2)cc1 returned D2 PAM-1 -24, D2 ag-1 0, D2 antagonist 49*, D2 ag-2 53*, D2 PAM-2 -5, D3 arrestin ag 1% and D2 ag-3 23%.
COc1ccc2ccccc2c1/C=N/Nc1cccc(C(=O)O)c1 was read as D2 PAM-1 10, D2 ag-1 6, D2 antagonist 14, D2 ag-2 0 and D2 PAM-2 12.
Screening CC/C(=N\NC(=O)COc1ccc(Br)cc1)c1ccc(OC)c(OC)c1 returned D2 ag-1 -4 and D2 PAM-2 -10.
For CCOC(=O)C1CCN(Cc2cccc(OC)c2)CC1 the results were D2 PAM-1 -27, D2 ag-1 inconclusive, D2 antagonist 44*, D2 ag-2 76*, D2 PAM-2 -3, D3 arrestin ag -16% and D2 ag-3 24%.
For C=CC[C@@H]1Cc2c(Br)ccc(Br)c2[C@@H](CC=C)N1 the results were D2 PAM-1 3, D2 ag-1 inconclusive, D2 antagonist -5, D2 ag-2 6 and D2 PAM-2 12.
COc1cccc(CN2CCN(Cc3cc4ccccc4[nH]3)CC2CCO)c1 (configuration not stated) was read as D2 PAM-1 -18, D2 ag-1 -1, D2 antagonist 12, D2 ag-2 31*, D2 PAM-2 -20, D3 arrestin ag -9% and D2 ag-3 -3%.
Screening COc1ccc(C2=CC(=O)C[C@H](c3ccc(OC)c(OC)c3)C2)cn1 returned D2 PAM-1 -3, D2 ag-1 1, D2 antagonist -11, D2 ag-2 1, D2 PAM-2 -5, D3 arrestin ag 2% and D2 ag-3 4%.
Screening Cc1cc(C)n2nc(C(=O)Nc3ccn(Cc4ccccc4C)n3)cc2n1 returned D2 PAM-1 0, D2 ag-1 0, D2 antagonist -8, D2 ag-2 51*, D2 PAM-2 -1, D3 arrestin ag 2% and D2 ag-3 -2%.
CCOC(=O)C1=CCC(c2ccccc2)N(S(=O)(=O)c2ccccc2C)C1 (configuration not stated) was read as D2 ag-1 -1 and D2 PAM-2 1.
Screening COc1ccccc1C(=O)COC(=O)Cc1n[nH]c(=O)c2ccccc12 returned D2 PAM-1 -11, D2 ag-1 -5 and D2 PAM-2 -1.
`Cc1nc2sc(C(c3ccco3)N3CCN(c4ccccc4)CC3)c(O)n2n1` (configuration not stated) gave D2 PAM-1 14, D2 ag-1 -2, D2 antagonist -6, D2 ag-2 -1 and D2 PAM-2 -4.
CCOC(=O)N1CCC(N2CCCC(C(=O)c3cccc(OC)c3)C2)CC1 (configuration not stated) was read as D2 PAM-1 -24, D2 ag-1 3, D2 antagonist 40*, D2 ag-2 50*, D2 PAM-2 -30, D3 arrestin ag -10% and D2 ag-3 3%.
O=C(c1ccccc1)N1N=C(C(F)(F)F)CC1(O)c1ccc(F)cc1 (configuration not stated) was read as D2 PAM-1 8, D2 ag-1 -3, D2 antagonist -27, D2 ag-2 0, D2 PAM-2 -4, D3 arrestin ag -12% and D2 ag-3 -1%.
`Fc1ccc(Nc2nnc(-c3ccncc3)s2)cc1Cl` gave D2 ag-1 1 and D2 PAM-2 -9.
Screening CCN(CC)c1ccc(NC(=O)CCc2c(C)nc3ncnn3c2C)c(C)c1 returned D2 PAM-1 -1 and D2 ag-2 1.
CCN(CC)C(=O)CSc1nc2cc3c(cc2c(=O)n1Cc1ccc(C(=O)NCCc2ccc(OC)c(OC)c2)cc1)OCO3 was read as D2 PAM-1 -6 and D2 ag-2 0.
For CC(CCC(=O)O)C1CCC2C3CCC4C[C@H](O)CCC4(C)C3CC(=O)C12C (some centres not stated) the results were D2 PAM-1 -20, D2 ag-1 -3, D2 antagonist 24, D2 ag-2 52*, D2 PAM-2 -6, D3 arrestin ag 28% and D2 ag-3 10%.
`COc1ccc(N(C)S(=O)(=O)c2cccc(C(=O)N3CCN(Cc4ccc5c(c4)OCO5)CC3)c2)cc1` gave D2 PAM-1 -15, D2 ag-1 6, D2 antagonist -3, D2 ag-2 58*, D2 PAM-2 -12, D3 arrestin ag 3% and D2 ag-3 11%.
